The sample as a whole holds a higher share of hits than the screen did.
RE007 growth inh = less growth of the S. pombe RE007 Vpr strain; S. pombe RE007 Vpr strain, BacTiter-Glo ATP luminescence, 24 h; AID 651644; actives 0.21% (n = 360,000); Potency, µM (titrated, usually from 92.2 µM), for inactives: at the top dose activity change, negative = less growth, usual class: inhibitors; active = well fitted falling curve with a large enough effect; inconclusive = small, poorly fitted or top-dose-only effect; inactive = no such curve, though single readings can be large or run the other way; note: potency is the fitted concentration of half-maximal effect; % is set by controls: 0 for no effect and ±100 for the full control effect; nearly all actives have a fitted effect of over 50% in size
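Fission yeast strain RE007, carrying one chromosomally integrated HIV-1 vpr copy, was seeded at OD 0.01 in PMG+AL medium with 23 nL pinned compound. After 24 h at 30 °C and 99% humidity, viability was read by BacTiter-Glo luminescence.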
LmPK inhibitor = inhibitors of Leishmania mexicana pyruvate kinase. Q27686. purified LmPK, Kinase-Glo ATP luminescence, 1 h. Potency, µM (doses to about 57.5 µM), inactives show at the highest dose activity change, negative = inhibition, hits mostly inhibitors. actives 0.37% (n = 290,000); note: potency is the fitted concentration of half-maximal effect; % is set by controls: 0 for no effect and ±100 for the full control effect
Target sequence (Q27686 whole entry, looked up): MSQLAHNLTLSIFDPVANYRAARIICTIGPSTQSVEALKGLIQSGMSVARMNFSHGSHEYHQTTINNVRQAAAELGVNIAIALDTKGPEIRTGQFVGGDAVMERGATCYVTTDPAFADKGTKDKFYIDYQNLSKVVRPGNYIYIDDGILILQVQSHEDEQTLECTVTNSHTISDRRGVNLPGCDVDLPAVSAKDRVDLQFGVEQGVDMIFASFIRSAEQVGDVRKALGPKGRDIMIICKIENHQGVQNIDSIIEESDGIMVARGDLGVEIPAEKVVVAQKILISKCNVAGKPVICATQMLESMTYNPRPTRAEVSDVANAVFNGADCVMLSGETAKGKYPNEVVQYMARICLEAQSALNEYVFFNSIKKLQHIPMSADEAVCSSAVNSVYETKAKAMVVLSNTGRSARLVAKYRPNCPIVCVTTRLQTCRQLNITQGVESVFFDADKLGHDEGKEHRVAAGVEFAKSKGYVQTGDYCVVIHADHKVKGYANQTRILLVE
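Purified LmPK (0.1 nM) converted ADP (0.1 mM) to ATP with PEP (0.5 mM) in imidazole buffer pH 7.2 with KCl and MgCl2, 1 h at room temperature. ATP was read by Kinase-Glo luminescence; data normalized to uninhibited and no-enzyme controls.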
CHX counter = counter-screen for Shiga toxin inhibitors: cycloheximide protein synthesis inhibition. cell reporter, cycloheximide protein synthesis inhibition counterscreen. max response, %. actives 12% (n = 300,000). AID 2314; in the data active = max response mostly above about 13%, no sharp cut-off; inactive = mostly below about 14%; note: read at 38.3 µM for the half of the compounds with a filed dose; 0% is about no effect
Giardia FBPA inh = inhibitors of Giardia lamblia fructose-1,6-bisphosphate aldolase | Potency, µM (doses to about 59.6 µM), inactives show at the top dose activity, negative = inhibition, most hits filed as inhibitors | actives 0.71% (n = 290,000) | AID 2451 | purified Giardia FBPA; note: potency is the fitted concentration of half-maximal effect; % is set by controls: 0 for no effect and ±100 for the full control effect; nearly all actives have a fitted effect of over 55% in size
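40 nM FBPA preincubated 10 min at RT with compound (up to 57.5 uM final), then substrate plus GAPDH/TPI/NAD/arsenate coupling and diaphorase/resazurin added. Fluorescence read after 20 min at RT, 525/598 nm.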
Shiga toxin inh = blocks Shiga toxin action in Vero cells. Vero cells, Shiga toxin protein synthesis inhibition reporter. inhibition, % at 38.7 µM. actives 9.2% (n = 290,000). AID 2315; in the data active = inhibition mostly above about 28%, no sharp cut-off; inactive = mostly below about 43%; note: 0% is about no effect
Tb PYK inh = inhibitors of Trypanosoma brucei pyruvate kinase. TbPYK enzyme, Kinase-Glo Plus ATP luminescence, 45 min. Potency, µM (doses to about 76.8 µM), inactives show at the highest dose activity, negative = inhibition, hits mostly inhibitors. actives 0.12% (n = 410,000); note: potency is the fitted concentration of half-maximal effect; % is set by controls: 0 for no effect and ±100 for the full control effect; nearly all actives have a fitted effect of over 50% in size
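Readout: single end-point luminescence (Kinase-Glo Plus, 10 min). Reaction conditions were TbPYK/substrate plus 130 uM ADP, 45 min at RT, pH 7.2 TEA buffer. No-enzyme wells served as controls, and data were normalized before concentration-response fitting.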
* = called active by the depositor; ? = inconclusive; nt = not tested or not shown; [ ] = another dose, or the depositor's remark. Unless noted, calls come from the whole dose curve; as a rule, active = well fitted curve in the direction sought with a large enough effect; inconclusive = small, poorly fitted or top-dose-only effect, or another doubt; inactive = no such curve, though single readings can be large; an effect the other way counts as inactive or inconclusive.

SMILES	RE007 growth inh	LmPK inhibitor	CHX counter	Giardia FBPA inh	Shiga toxin inh	Tb PYK inh
COc1cccc(C(=O)C2CCCN(C(=O)CCC3=NNC(=O)CC3)C2)c1 (configuration not stated)	-4%	-2%	16*	23%	46*	-16%
COc1cccc(Cn2cnc3c2c(=O)n(C)c(=O)n3C)c1	nt	nt	nt	nt	nt	1%
CCOC(=O)C1(Cc2ccc(OC)cc2)CCN(C(=O)CCc2cnccn2)CC1	-4%	-2%	14*	-5%	36	2%
CN1CCN(c2ncc3nc(-c4cccs4)c(=O)n(C[C@H]4CCCO4)c3n2)CC1	nt	nt	nt	-4%	nt	-6%
O=C(N/N=C/c1ccc2c(c1)OCO2)C(=O)Nc1cccc(Cl)c1	10%	-7%	16*	0%	65*	0%
COc1cccc(CNS(=O)(=O)c2ccc(S(=O)(=O)N3CCCC3)cc2)c1	18%	?	-2	7.9µM*	-17	-3%
CCOc1ccc2c(c1)C(N(CCN1CCOCC1)C(=O)Nc1ccccc1)CC(C)(C)O2 (configuration not stated)	18%	12%	-5	1%	15	8%
COc1ccccc1-c1c(C)nn2c(-c3ccccc3)cc(-c3ccccc3)nc12	nt	nt	nt	nt	nt	-7%
CSc1ccccc1NC(=O)COc1ccccc1C	-20%	-12%	27*	6%	47*	1%
Fc1ccc(-n2ncc3c(N4CCC(Cc5ccccc5)CC4)ncnc32)cc1	nt	nt	nt	nt	nt	0%
C=COCCNC(=S)Nc1cccc(Cl)c1	3%	3%	-1	-4%	2	-5%
CCc1ccc(NC(=O)C(=O)c2ccccc2NC(C)=O)cc1	17%	nt	nt	nt	nt	1%
COCCn1c(SCC(=O)Nc2ccc3c(c2)OCCO3)nc2c(c1=O)SC(C)C2 (configuration not stated)	-11%	2%	23*	-3%	30*	3%
CCCCCCSc1nsc(NC(=O)CC(C)C)n1	8%	-1%	27*	-13%	37*	-1%
CC(=O)N(Cc1cccnc1)Cc1cc2ccccc2[nH]c1=O	10%	-2%	6	2%	-5	1%
CSc1ccccc1OCc1cc(C(=O)N[C@H]2CCCCNC2=O)no1	4%	2%	57*	nt	128*	-7%
O=C(O)c1ccccc1C(=O)Nc1c(-c2ccccc2)nc2ccccn12	4%	-3%	27*	-6%	18	-2%
Cc1ccc(O)c(N=Nc2nccs2)c1	18µM*	nt	nt	nt	nt	-21%
Cc1cc(C)c(-c2csc(NC(=O)C3=COCCO3)n2)cc1C	13µM*	nt	nt	nt	nt	0%
O=C(COC(=O)c1cccc(NC(=O)c2ccco2)c1)c1ccc(Br)cc1	-9%[3.69 µM]	-9%	80*	0%	117*	nt
Clc1ccc(/C=N/N2CCN(Cc3ccccc3)CC2)cc1	-23%	0%	17*	8%	29	-2%
CC(=O)Nc1ccc(-c2nnc(SCC(=O)c3ccc4c(c3)Cc3ccccc3-4)n2C)cc1	-20%	3%	9	3%	21	-19%
Cc1ccc(-c2csc(NC(=O)c3ccccc3F)c2C(=O)O)cc1	-3%	-4%	39*	-27%	100*	10%
O=C(COC(=O)c1ccc(Br)o1)Nc1nc2ccccc2s1	-3%	3%	1	-4%	3	-3%
CCOc1ccc(C(=O)CCc2nc3ccccc3s2)cc1	5%	3%	22*	-6%	62*	-1%
SMILES	RE007 growth inh	LmPK inhibitor	CHX counter	Giardia FBPA inh	Shiga toxin inh	Tb PYK inh
COc1ccc(C(=O)O/N=C(\N)c2ccccn2)c(OC)c1	-26%	?	29*	0%	34	-11%
O=C(NC(=S)Nc1ccc(Br)cn1)c1cccs1	0%	1%	69*	?	105*	3%
COc1cc(OC)cc(-c2nnc(SCc3cccnc3)o2)c1	7%	-9%	17*	5%	12	2%
CC(NC(=O)c1ccc2c(c1)N(Cc1ccc(Cl)cc1)C(=O)c1ccccc1S2=O)c1ccccc1 (configuration not stated)	nt	nt	nt	nt	nt	-6%
CC1CCN(C(=O)COC(=O)Cc2ccc(Br)cc2)CC1	-4%	-3%	35*	0%	-4	-9%
CCOc1ccccc1N1CCN(S(=O)(=O)c2ccc(Cl)s2)CC1	13%	5%	17*	-3%	35*	-9%
COc1ccc2nc(N/C(N)=N/C(=S)Nc3cccc(C)c3)nc(C)c2c1	5%	0%	-2	10%	7	2%
CCc1ccc(CNC(=O)CCc2c(C)nn(-c3ccc(N4CCCC4)nn3)c2C)cc1	nt	nt	nt	nt	nt	1%
Cc1ccc(S(=O)(=O)CCc2nnc(NC(=O)C3CCCO3)s2)cc1 (configuration not stated)	13%	3%	-2	0%	-16	0%
C/C(CC(=O)Nc1ccc(Cl)cc1Cl)=N\NC(=O)c1ccncc1	12%	2%	19	-7%	19	0%
COc1ccc(NS(=O)(=O)NC(=O)c2c[nH]c3ccccc23)cc1	0%	-4%	-1	nt	3	-1%
CC1CCCCN1C(=O)CSc1nnc(-c2cccs2)o1 (configuration not stated)	-25%	-7%	48*	nt	67*	1%
O=C(Nc1ccc(N2CCOCC2)cc1)c1ccc([N+](=O)[O-])cc1	-18%	-7%	28*	-10%	85*	7%
Cc1ccc(N/C=C/c2onc(C)c2[N+](=O)[O-])cc1	-6%	-14%	74*	1%	117*	0%
O=C(Nc1scc(-c2ccccc2)c1C(=O)O)c1ccccc1F	7%	-9%	22*	-15%	24	-2%
COc1ccc(NC(=O)c2ccc(S(=O)(=O)NCc3cccnc3)cc2)cc1	2%	3%	9.5*	nt	31	0%
Cc1nnc(N2C(=O)c3oc4ccccc4c(=O)c3C2c2ccc(F)cc2)s1 (configuration not stated)	nt	nt	nt	nt	nt	13%
COc1cccc([C@@H]2Oc3ccc(Br)cc3C[C@H]2OC(=O)Nc2ccc(C)c(Br)c2)c1	nt	nt	nt	0%	nt	nt
CCN(CC)CCCn1c2c(c(SCC(=O)Nc3ccc(OC(F)(F)F)cc3)nc1=O)CCC2	-1%	nt	nt	nt	nt	-21%
CC(=O)Oc1cccc(N2C(=O)c3ccc(C(=O)O)cc3C2=O)c1	-18%	-20%	-4	15%	-3	-3%
COc1cccc(C=NNC(=O)C(C)SC(C)C(=O)NN=Cc2cccc(OC)c2)c1 (configuration not stated)	9%	nt	nt	nt	nt	-2%
COCCCNC(=O)CCCC(=O)NCCCOC	3%	-2%	-6	4%	-15	5%

Bioassay records deposited in PubChem BioAssay by National Center for Advancing Translational Sciences (NCATS).
